Results reported in ChEMBL document CHEMBL3988442, “University of Dundee, Small-Polar-MMV Screening Library” (2021).
Among all 69,000 compounds or so, about 950 (1.4%) showed an effect of 50% or more. This is one part of a sample in which strong results are shown more often than they occur.

Tested on: Mycobacterium tuberculosis
Test: Cornell M. t heat shock assay; further: in the data most compounds retested in dose-response had high values
Type: functional, organism-based
Set-up: dose or concentration left out as unconfirmed

| SMILES | Percent Effect [%] |
| --- | --- |
| CN1CCCC1c1cccc(Cc2ccc(F)cc2)n1 (centres undefined) | 24.93 |
| CC[C@H]1CN2CC[C@H]1C[C@@H]2CNC(=O)Nc1ccc(Br)cc1 | 4.849 |
| CN(Cc1cccnc1)C1CC2(CCN(Cc3cccnc3)CC2)C1.O=C(O)C(F)(F)F.O=C(O)C(F)(F)F.O=C(O)C(F)(F)F | -1.954 |
| O=S(=O)(NCCNc1cc(-n2cccc2)ncn1)c1cccs1 | 9.38 |
| COc1ccc(CN2C[C@@H]3CC[C@H](C2)N(S(=O)(=O)C2CC2)C3)cc1 | -4.175 |
| Cc1nnc(NC(=O)CN2CCCC(Cn3cncn3)C2)s1 (centres undefined) | 2.027 |
| CC(C)Cn1cc(C(=O)NC2CCS(=O)(=O)C2)c2ccccc2c1=O (centres undefined) | 1.323 |
| CC(=O)Nc1ccc(OCc2noc(C(=O)N3CCCCCC3)n2)cc1 | 51.07 |
| CN(Cc1noc(C2CC2)n1)C1CCN(CCc2cccs2)C1 (centres undefined) | 12.6 |
| Cc1ccc(CCNC(=O)c2cccnc2)o1 | 80.23 |
| Cl.Cn1ccnc1C1(O)CCN(C(=O)CCc2ccccc2)CC1 | 1.719 |
| CCCC(CNc1cc(C(C)C)nc2ccnn12)N(C)C (centres undefined) | 105.9 |
| COc1ccccc1OCCC(=O)N1CCCCC1c1nccs1 (centres undefined) | -0.6566 |
| COc1ccccc1CN1CC(O)CN(C(=O)OCC(C)C)CC1=O (centres undefined) | 1.526 |
| Cc1ccc(CN2CC[C@@H]3OCCN(S(C)(=O)=O)[C@H]3CC2)s1.O=C(O)C(F)(F)F | 16.37 |
| COc1ccc(CN2C[C@H]3C[C@H](CN(C)C)O[C@H]3C2)cc1.O=C(O)C(F)(F)F.O=C(O)C(F)(F)F | -20.17 |
| Cl.c1cncc(CNCc2cccs2)c1 | 5.045 |
| c1ccc(-c2nnc(CN3C[C@@H]4CC[C@H](C3)N(CC3CCC3)C4)o2)cc1 | 64.4 |
| CNC(=O)[C@H]1C[C@@H]2CN(Cc3cccc(C)c3)C[C@H]1O2.O=C(O)C(F)(F)F | 19.67 |
| CCN1CCN(C)C(=O)C12CCN(C(=O)Cc1ccccn1)CC2.O=C(O)C(F)(F)F | 3.493 |

| SMILES | Percent Effect [%] |
| --- | --- |
| Cc1nc(COC[C@@H]2CC[C@H]3[C@H](CCN3c3ncccn3)O2)cs1.O=C(O)C(F)(F)F | 3.819 |
| O=C(O)C(F)(F)F.O=C(c1cccc(F)c1)N1C[C@H]2CN(Cc3ccccn3)C[C@H]2C1 | -10.41 |
| Cn1nc(CN2CCCCC2)c2c1CN(C(=O)c1cccc(C#N)c1)C2.O=C(O)C(F)(F)F | -14.41 |
| Cc1cc(C(=O)NCC2OCCc3cn(CC4CC4)nc32)c(C)[nH]1 (centres undefined) | 105.1 |
| COc1cccc([C@@H]2N[C@H](c3nccs3)Cc3ccsc32)c1OC | 50.14 |
| CNS(=O)(=O)c1cccc(S(=O)(=O)Nc2ncc(C)s2)c1 | 68.64 |
| Cc1ccc(CNc2ccccc2-n2ccc(C)n2)nc1 | 73.74 |
| CCNc1ncc2c(n1)CN(c1cccc(OC)c1)C2=O | 4.456 |
| Cc1cc(=O)[nH]c(-n2nc(C3CC3)cc2N)n1 | 101 |
| CCOC(=O)N1CCC2(CC1)N=C(CCC(C)C)NC2=O | 12.74 |
| Cn1c(C2CC2)nc2c1CCN(Cc1nc(-c3ccsc3)no1)C2 | 13.01 |
| Cc1nnc(N2CCCC3(CN(Cc4cnn(C)c4)CCO3)C2)o1.O=C(O)C(F)(F)F.O=C(O)C(F)(F)F (centres undefined) | -20.31 |
| Cl.Cl.O=C([C@@H]1CSCN1)N1CC2(CCNCC2)c2cc(Cl)ccc21 | 3.414 |
| Br.O=C(CN(C1=NCCCC1)c1ccccc1)c1ccc2c(c1)OCCO2 | -15.61 |
| Clc1ccccc1CCN1CCN(c2ccc3nncn3n2)CC1 | 33.42 |
| COCCN1C[C@@H]2[C@@H](OC)CCN(C(=O)Cc3ccsc3)[C@@H]2C1.O=C(O)C(F)(F)F | -5.727 |
| Cc1nc(C(Cc2ccsc2)NC(=O)CCN2CCOCC2)sc1C (centres undefined) | 3.097 |
| Fc1ccc(CNCCn2cccn2)cc1F | -1.295 |
| COc1c(CNC2CCCOc3ccccc32)c(C)nn1C (centres undefined) | -2.184 |
| CC(Cn1cccn1)NCc1csc(-c2ccc3c(c2)OCO3)n1 (centres undefined) | 35.45 |

| SMILES | Percent Effect [%] |
| --- | --- |
| Fc1ccc(F)c(CN2CCC(c3cnccn3)CC2)c1 | -4.596 |
| O=C(O)C(F)(F)F.c1cnc(N2CCO[C@H]3[C@H](OCC4CCOCC4)CC[C@@H]32)nc1 | 52.27 |
| O=C(O)C(F)(F)F.O=c1ccc2c([nH]1)CCC(NCc1ccc(F)cc1)C2 (centres undefined) | -5.527 |
| Cc1cncc(C(=O)N2C[C@@H]3CN(S(C)(=O)=O)CCO[C@@H]3C2)c1.O=C(O)C(F)(F)F | 15.78 |
| Cn1cnc2c1CCN(Cc1csc(-c3ccccc3)n1)C2 | -8.138 |
| CO[C@H]1COCCN(Cc2c[nH]c3ccccc23)C1 | 82.59 |
| Fc1cccc(CN2CCC(c3n[nH]c4ncccc34)CC2)c1F | -15.12 |
| COc1ncc(C2(O)CCN(Cc3ccc(F)c(F)c3)CC2)c(OC)n1.Cl | 2.429 |
| CS(=O)(=O)c1nccn1Cc1ccc(C(N)=O)cc1 | 2.892 |
| CC(NCCN1CCC(N(C)C)CC1)c1ccc(F)cc1N(C)C (centres undefined) | -14.59 |
| O[C@@H]1CN(Cc2cc(Cl)cc3cccnc23)C[C@@H]1O | -38.19 |
| O=C(c1cccnc1O)N1CCN(CCc2cccs2)CC1 | 3.025 |
| COCC1CN(c2ccncn2)Cc2cnn(CC3CCCC3)c21.O=C(O)C(F)(F)F.O=C(O)C(F)(F)F (centres undefined) | 3.159 |
| COc1ccsc1C(=O)NCCNc1ccccc1 | -5.187 |
| Cc1ccc(-c2cc(-c3c(C)nn(CCO)c3C)c(C#N)c(N)n2)cc1 | 10.03 |
| Cc1cccc2c1OCCC2NCc1c(C)nn(C)c1N(C)C (centres undefined) | -4.09 |
| CC(C)Nc1oc(-c2ccc(S(=O)(=O)N(C)C)o2)nc1C#N | -8.92 |
| Cc1ccc(C(=O)N2C[C@@H]3OCCN(CCN4CCCC4)[C@@H]3C2)cn1.O=C(O)C(F)(F)F | 8.47 |
| Cc1ccc(CN2CC[C@H]3NC(=O)CC[C@@H]32)o1.O=C(O)C(F)(F)F | -7.125 |
